{
  "source": "PubChem BioAssay AID602478",
  "about": "(National Center for Advancing Translational Sciences (NCATS), 2012)",
  "note": "Records with an inconclusive call do not appear. A call without a number means that no potency is given here. Activity calls are given as the source filed them. The call rests on the fitted dose curve; in most records, active means well fitted activation curve with a large enough effect; inconclusive means small, poorly fitted or top-dose-only effect; inactive means flat fitted curve, though single readings scatter.",
  "data": [
    {"molecular_target": "Luciferin 4-monooxygenase (Photinus pyralis) (UniProt P08659)", "sequence (P08659 whole entry, looked up)": "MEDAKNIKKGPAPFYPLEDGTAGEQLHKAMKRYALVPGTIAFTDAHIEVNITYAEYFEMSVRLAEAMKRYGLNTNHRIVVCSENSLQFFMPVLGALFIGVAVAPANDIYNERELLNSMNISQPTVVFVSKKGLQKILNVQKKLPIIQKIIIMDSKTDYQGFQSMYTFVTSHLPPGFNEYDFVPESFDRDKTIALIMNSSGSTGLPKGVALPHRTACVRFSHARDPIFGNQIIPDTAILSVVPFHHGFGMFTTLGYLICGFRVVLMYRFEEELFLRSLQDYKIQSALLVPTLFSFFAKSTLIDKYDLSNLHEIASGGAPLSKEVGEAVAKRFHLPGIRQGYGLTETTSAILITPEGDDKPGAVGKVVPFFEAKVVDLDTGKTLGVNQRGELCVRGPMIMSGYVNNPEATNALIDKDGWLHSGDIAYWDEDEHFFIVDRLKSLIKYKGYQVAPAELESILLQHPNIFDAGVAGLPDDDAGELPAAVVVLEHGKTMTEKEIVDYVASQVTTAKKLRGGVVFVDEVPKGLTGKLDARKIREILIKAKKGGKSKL", "test": "FLuc inhibitory activity for the follow-up compounds in a cell-based translational read-through assay (72 hour incubation)", "details": "GripTite 293 FLucUGA read-through, luminescence; series mostly up to 38.3 µM", "from_the_text": "NCGC Assay Overview: Firefly (Photinus pyralis) luciferase is one of the most commonly used transcriptional reporters. It is considered one of the more dynamically responsive reporters - that is, responsive to changes in reporter transcription - as it requires no post-translational modifications and is enzymatically active directly after protein synthesis (Wood, 1998). With no endogenous expression in mammalian cells and without the requirement of external excitation, it offers very little background signal, thus generally providing excellent signal to background for most assays. Previous profiling work to determine the prevalence of compounds that affect FLuc enzymatic activity (PubChem AID 411) identified that ~3% of the MLSMR library (then at ~72K) inhibited FLuc (Auld et al., 2008). […] Of the compounds identified in this profile that inhibited FLuc, 151 compounds were selected for further analysis, in an effort to better understand their mode of inhibiting FLuc. The assay described here was to determine the activity of the compounds in a cell-based firefly luciferase reporter gene assay originally designed to identify compounds that enchanced translational read-through of a FLuc cDNA that contained a premature stop codon (Auld et al., 2009; Auld et al., 2010). Compounds that enhance translational read-through or compounds that stabilize FLuc intracellularly are identified as active compounds in the assay.\nNCGC Assay Protocol Summary: Reagents: Transient transfection of FlucUGA construct: TransFast Transfection Reagent (Promega #E2431); FLucUGA construct (refer to Auld et al., 2009) #GripTite 293 MSR Cell Line (Invitrogen #R795-07) #Complete growth media: DMEM (Invitrogen #11965), 10% HIFBS, 0.1mM MEM NEAA, 5mL/L pen-strep (of 5000U/mL stock), 600ug/mL Geneticin #Assay media: DMEM without phenol red (Invitrogen #21063), 5% charcoal-stripped HIFBS (Hyclone #SH30071.03), 0.1mM MEM NEAA In-house detection reagent: 300mM Tris-HCl, 300mM Trizma base, 300mM MgCl, 1% Triton-X100, 5mM DTT, 500uM Coenzyme A trilithium salt (Sigma #C3019),450uM ATP (Sigma #A7699), 1mM D-luciferin sodium salt monohydrate (Biosynth #L8240) Control compounds used were two known firefly luciferase inhibitors (3-(5-(3-chlorophenyl)-1,2,4-oxadiazol-3-yl)benzoic acid and 5-(2-fluorophenyl)-3-phenyl-1,2,4-oxadiazole), and DMSO. Assay Summary: Transient transfection of FlucUGA construct: Day 1: GripTite cells were plated in T175 flasks at a density of 1.75 x 10^7 cells/T175 flask in complete growth media without Geneticin and allowed to grow ON in a 37 degrees Celsius incubator. Day 2: Cells in T175 flask were transfected - with 10ug of DNA and 30uL Transfast in 12mL complete growth media without serum and without Geneticin for 4 hours at 37 degrees Celsius. After incubation, cells were trypsinized, spun down, and resuspended to a concentration of 3.3 x 10^5 cells/mL in assay media. 6uL of cells in assay buffer were dispensed at 2000cells/well (3.3 x 10^5 cells/mL) into Greiner solid-white TC-treated 1536-well plates using a Multidrop Combi (Thermo Fisher Scientific). Plates were incubated for one hour at 37 degree Celsius, 95% humidity, 5% CO2. These assay plates were then treated with 23nL of compound or DMSO using a Kalypsys pin tool, which allows for delivery of a 12-point titration of each compound to the assay plate, with a final compound concentration ranging from approximately ~38uM to 0.2nM. Assay plates were then incubated for 72 hours. After incubation, plates were washed three times with DPBS (7uL/well). After the third wash, 6uL of DPBS was added to each well. 3uL of 3X luciferase detection reagent was then added to each well using a flying reagent dispenser (FRD). After a 15 minute incubation to allow for cell lysis, luciferase activity was measured using a ViewLux CCD imager (PerkinElmer), with an average exposure time of 2-12 seconds.", "values": [
      {"smiles": "O=C(O)c1ccc(NC(=O)c2ccccc2NC(=O)c2cccc(Br)c2)cc1", "Potency": "inactive"},
      {"smiles": "O=C(Nc1cccc(-c2nc3ccccc3s2)c1)C1=COCCO1", "Potency": "inactive"},
      {"smiles": "COc1ccc2nc(NC(=O)c3nc(S(=O)(=O)Cc4ccc(C)cc4)ncc3Cl)sc2c1", "Potency": "inactive"},
      {"smiles": "O=C(O)c1cccc(NC(=O)c2ccc(Cl)c(S(=O)(=O)N3CCCCCC3)c2)c1", "Potency": "283 nM (active)"},
      {"smiles": "O=C(Nc1ccccc1C(=O)O)c1ccc(NC(=O)C2CC2)cc1", "Potency": "inactive"},
      {"smiles": "CCOc1ccc2nc(NC(=O)c3cc([N+](=O)[O-])ccc3N3CCOCC3)sc2c1", "Potency": "inactive"},
      {"smiles": "O=C(Cc1ccccc1)Nc1ccccc1C(=O)Nc1ccc(C(=O)O)cc1", "Potency": "inactive"},
      {"smiles": "O=C(Nc1ccccc1C(=O)O)c1ccc(NC(=O)C2CCCO2)cc1", "note": "(stereo unspecified)", "Potency": "inactive"},
      {"smiles": "Nc1ccc2nc(-c3ccccc3)sc2c1", "Potency": "1130 nM (active)"},
      {"smiles": "COc1cc(OC)cc(C(=O)Nc2ccccc2-c2nc3ccccc3s2)c1", "Potency": "inactive"},
      {"smiles": "O=C(Nc1ccc(Cl)cc1-c1nc2ccccc2s1)c1ccco1", "Potency": "inactive"},
      {"smiles": "O=C(Nc1ccccc1C(=O)O)c1cccc(S(=O)(=O)N2CCCC2)c1", "Potency": "inactive"},
      {"smiles": "O=C(Nc1ccccc1C(=O)O)c1cccc(NC(=O)c2ccc(Br)o2)c1", "Potency": "inactive"},
      {"smiles": "O=C(Nc1ccccc1C(=O)O)c1cccc(C(=O)Nc2ccccc2C(=O)O)c1", "Potency": "inactive"},
      {"smiles": "CC(=O)Oc1ccc(C(=O)Nc2ccccc2C(=O)Nc2ccc(C(=O)O)cc2)cc1", "Potency": "inactive"},
      {"smiles": "O=C(Cc1ccc(Cl)cc1)Nc1cccc(C(=O)Nc2ccccc2C(=O)O)c1", "Potency": "inactive"}
    ]}
  ]
}
